{
  "source": "PubChem BioAssay (Tox21)",
  "note": "Inconclusive results are not listed. Entries that show only a call come without a potency. Calls of active or inactive are those of the source. Calls come from the whole dose curve; as a rule, active = well fitted inhibition curve with a large enough effect in the repeat runs; inconclusive = weak or mixed curves; inactive = no such curve, though single readings can be large or run the other way. Potency is the fitted concentration of half-maximal effect.",
  "data": [
    {"experiment": "qHTS assay to identify small molecule antagonists of the estrogen related receptor (ERR) signaling pathway from Tox21 library (AID 1224848); note: nearly all actives have a fitted effect of over 50% in size", "conditions": "ERR reporter cell line, luciferase antagonist mode, 18 h; series mostly up to 92.4 µM", "description": "U.S. Tox21 Program National Center for Advancing Translational Sciences [NCATS] NIH Chemical Genomics Center [NCGC] U.S. Environmental Protection Agency [EPA] National Institutes of Environmental Health Sciences [NIEHS] National Toxicology Program [NTP] U.S. Food and Drug Administration [FDA] Tox21 Assay Overview: Estrogen related receptors (ERRs), the first orphan nuclear receptors discovered, play an important role in the control of cellular energy metabolism. ERRs are required for high-energy production in response to the environmental challenges. ERR-alpha was also identified as an adverse marker for breast cancer progression; ERR-alpha-positive tumors have a poor prognosis. To screen and to identify environmental compounds that perturb the ERR signaling pathways could provide valuable information for potential therapeutic or preventive measures in the treatment of metabolic disease. For identifying ERR antagonists, ERR cell line (provided by NTP) has been used to screen Tox21 10K library.\nTox21 Assay Protocol Summary: The ERR cells were dispensed at 2,000 cells/5 ul/well in 1536-well white plates using a Multidrop dispenser. After the assay plates were incubated at a 37 C/5% CO2 incubator for 6 hours, 23 nL of compounds dissolved in DMSO, positive and negative controls or DMSO only was transferred to the assay plate by a pin tool. The plates were incubated at 37 C for 18 hours. 4 ul/well of One-Glo reagent was added into the assay plates using a Flying Reagent Dispenser. After 30-minute incubation at room temperature, the luminescence intensity in the plates was measured using a ViewLux plate reader.", "values": [
      {"smiles": "O=[Si]=O", "Potency": "inactive"},
      {"smiles": "CN[C@@H]1[C@@H](O)[C@@H](O[C@@H]2[C@H](O)[C@H](O[C@H]3OC(CN)=CC[C@H]3N)[C@@H](N)C[C@H]2N)OCC1(C)O", "note": "(stereo not given in full)", "Potency": "inactive"},
      {"smiles": "O=C(COCCOCCOCC(=O)Nc1c(I)cc(I)c(C(=O)O)c1I)Nc1c(I)cc(I)c(C(=O)O)c1I", "Potency": "inactive"},
      {"smiles": "COc1cccc2sc(N)nc12", "Potency": "inactive"},
      {"smiles": "NC(=O)C1(N2CCCCC2)CCN(CCCC(=O)c2ccc(F)cc2)CC1", "Potency": "inactive"},
      {"smiles": "Cc1cccc(NC(=S)N(C)C)c1", "Potency": "48.6 µM (active)"},
      {"smiles": "C1=CCC(c2ccccc2)CC1", "note": "(stereo not given)", "Potency": "inactive"},
      {"smiles": "Cc1nc2n(c(=O)c1CCN1CCC(C(=O)c3ccc(F)cc3)CC1)CCS2", "Potency": "11.9 µM (active)"},
      {"smiles": "C=C(C)C(=O)OCCCCCCOC(=O)C(=C)C", "Potency": "inactive"},
      {"smiles": "O=CO", "activity, negative = inhibition": "-2.33% [at 8.39 µM] (inactive)"},
      {"smiles": "CC(=O)/C=C/c1ccco1", "Potency": "inactive"},
      {"smiles": "CNCc1ccccc1", "Potency": "inactive"},
      {"smiles": "CCCOCCOCCOCCO", "Potency": "inactive"},
      {"smiles": "CN(C)CCOCCN(C)CCO", "Potency": "inactive"},
      {"smiles": "CCc1nccnc1C", "Potency": "inactive"},
      {"smiles": "NC(=O)NC(=O)Cc1ccccc1", "Potency": "inactive"},
      {"smiles": "Nc1ccc(C(=O)OCC(O)CO)cc1", "note": "(stereo not given)", "Potency": "inactive"},
      {"smiles": "CC(C)C(=O)c1ccccc1", "Potency": "inactive"},
      {"smiles": "CN=C(NC#N)NCCSCc1csc(N=C(N)N)n1", "Potency": "inactive"},
      {"smiles": "CC(=O)c1ccc(OCC(=O)N2CCCCC2)cc1", "Potency": "inactive"},
      {"smiles": "O=c1[nH]c(=O)c2ccccc2o1", "Potency": "inactive"},
      {"smiles": "CC(C)(CO)[C@@H](O)C(=O)NCCCO", "Potency": "inactive"},
      {"smiles": "C=CCOc1c(Br)cc(C(C)(C)c2cc(Br)c(OCC=C)c(Br)c2)cc1Br", "Potency": "29.9 µM (active)"},
      {"smiles": "CC(C)(C)NCCO", "Potency": "inactive"},
      {"smiles": "CCCCOC(=O)C(=O)OCCCC", "Potency": "inactive"},
      {"smiles": "Nc1ccc(/C=C/c2ccc(N)cc2S(=O)(=O)O)c(S(=O)(=O)O)c1", "activity, negative = inhibition": "4.28% [at 0.349 µM] (inactive)"},
      {"smiles": "CCNC(=O)NCCCOc1cccc(CN2CCCCC2)c1", "Potency": "inactive"},
      {"smiles": "C[C@@H]1C[C@H]2[C@@H]3C[C@H](F)C4=CC(=O)C=C[C@]4(C)[C@@]3(F)[C@@H](O)C[C@]2(C)[C@@]1(O)C(=O)CO", "Potency": "inactive"},
      {"smiles": "CCCCCCCCCCCCCCCCCCN(C)C", "Potency": "inactive"},
      {"smiles": "CC(=O)OCCCc1ccccc1", "Potency": "inactive"},
      {"smiles": "O=C(O)CCNC(=O)c1ccccc1", "Potency": "inactive"},
      {"smiles": "O=C(O)c1ccc(OCCN2CCCCC2)cc1", "Potency": "inactive"},
      {"smiles": "CCCCC(C)C(=O)O", "note": "(stereo not given)", "Potency": "inactive"},
      {"smiles": "C=C(C)C(=O)OC", "Potency": "inactive"},
      {"smiles": "CCCCCCCCCCC", "Potency": "inactive"},
      {"smiles": "O=S(=O)(O)c1cc(O)ccc1O", "Potency": "inactive"},
      {"smiles": "COc1cc(C=O)ccc1OC(=O)C(C)C", "Potency": "inactive"},
      {"smiles": "O=C(Oc1ccccc1C(=O)O)c1ccccc1O", "Potency": "inactive"},
      {"smiles": "CCS(=O)(=O)CCn1c([N+](=O)[O-])cnc1C", "Potency": "inactive"},
      {"smiles": "C[C@H](CCC(=O)NCC(=O)O)[C@H]1CC[C@H]2[C@@H]3[C@H](O)C[C@@H]4C[C@H](O)CC[C@]4(C)[C@H]3C[C@H](O)[C@]12C", "Potency": "inactive"}
    ]}
  ]
}
